Laboratory results: PubChem BioAssay (EPA / NIEHS)
Some compounds were tested as several samples or in several runs, with calls that do not always agree. Active and inactive are the calls of the source. Rule for the calls: active = hit-call score of the fitted dose curve at least 0.9, where 1 is the maximum; inactive = score below 0.9.

Key:
[1] = ATG_GLI_CIS: Attagene CIS-FACTORIAL HepG2 Assay for human Zinc Finger Protein GLI1 (AID 2282945); conditions: HepG2, Attagene cis-factorial reporter mRNA, GLI element; actives raise or lower the signal
Method in brief: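 HepG2 cells transiently transfected with cis-promoter multiplexed reporter units report endogenous transcription factor activity. After 24 h chemical exposure, reporter mRNA was quantified by RT-PCR, 6-FAM labelling, HpaI digestion and capillary electrophoresis, with bidirectional fitting against DMSO.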

[2] = target: Bile acid receptor (Homo sapiens) (UniProt Q96RI1); test: ATG_IR1_CIS: Attagene CIS-FACTORIAL HepG2 Assay for human Nuclear Receptor Subfamily 1 Group H Member 4 (NR1H4), IR1 submotif (AID 2282946); conditions: IR1 reporter transcription, actives raise or lower the signal
Method in brief: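 Transient MRTU transfection, HepG2; 24 h dosing; RNA → RT-PCR → 6-FAM primer extension → HpaI digest → capillary electrophoresis fluorescence. Gain/loss of signal fitted relative to DMSO.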

[3] = ATG_GRE_CIS: Attagene CIS-FACTORIAL HepG2 Assay for human Glucocorticoid Response Elements (GRE) (AID 2282947); conditions: HepG2 GRE cis-reporter, Attagene multiplex mRNA; actives raise or lower the signal
Method in brief: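 HepG2 cells transiently transfected with multiple cis-promoter reporter units measure endogenous TF activity; 24 h compound exposure. Reporter mRNA quantified by RT-PCR, FAM labelling, HpaI digestion and capillary electrophoresis; bidirectional fit vs DMSO baseline.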

[4] = ATG_ISRE_CIS: Attagene CIS-FACTORIAL HepG2 Assay for human Interferon Regulatory Factor 1 (IRF1) binding to an Interferon-Stimulated Response Element (ISRE) (AID 2282948); conditions: HepG2 ISRE cis-reporter (Attagene), mRNA transcription readout; actives raise or lower the signal
Method in brief: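 HepG2 cells transiently transfected with multiplexed cis-promoter reporter units; after 24 h compound exposure, reporter mRNA quantified by RT-PCR, FAM labelling, HpaI digestion and capillary electrophoresis. Bidirectional fit versus DMSO baseline.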

[5] = ATG_M_32_CIS: Attagene CIS-FACTORIAL HepG2 Assay for M32 Transcription Factor (Internal Marker) (AID 2282949); conditions: HepG2 Attagene cis-factorial M32 reporter, mRNA; actives raise or lower the signal;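 note: background control marker of the multiplexed CIS panel rather than a real target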
Method in brief: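 Internal background marker read-out: RT-PCR/capillary electrophoresis fluorescence of reporter transcripts from transiently transfected HepG2 cells after 24 h chemical exposure. Activity fitted bidirectionally relative to DMSO negative control.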

[6] = ATG_M_06_CIS: Attagene CIS-FACTORIAL HepG2 Assay for M06 Transcription Factor (Internal Marker) (AID 2282950); conditions: HepG2 Attagene CIS-FACTORIAL M06 internal marker reporter; actives raise or lower the signal
Method in brief: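 Serves as a background control readout. Transfected HepG2 exposed to compounds for 24 h, then reporter transcripts quantified by fluorescent RT-PCR and capillary electrophoresis. Both directions fitted against DMSO baseline.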

[7] = target: Hypoxia-inducible factor 1-alpha (Homo sapiens) (UniProt Q16665); test: ATG_HIF1a_CIS: Attagene CIS-FACTORIAL HepG2 Assay for human Hypoxia Inducible Factor 1 (HIF1A) (AID 2282951); conditions: HepG2 Attagene cis-factorial HIF1a reporter transcription; actives raise or lower the signal
Method in brief: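 HepG2 cells transiently transfected with multiplexed cis-promoter reporter units; reporter mRNA read 24 h after dosing by RT-PCR, 6-FAM primer-extension labelling, HpaI digestion and capillary electrophoresis. Bidirectional fit versus DMSO baseline.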

[8] = target: Hepatocyte nuclear factor 6 (Homo sapiens) (UniProt Q9UBC0); test: ATG_HNF6_CIS: Attagene CIS-FACTORIAL HepG2 Assay for human Hepatocyte Nuclear Factor 6 (HNF6) (AID 2282952); conditions: HepG2 Attagene cis-factorial HNF6 reporter transcription; actives raise or lower the signal
Method in brief: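 HepG2 cells transiently transfected with cis-element-driven multiplexed reporter units measuring endogenous transcription factor activity. After 24 h exposure, reporter mRNA quantified by RT-PCR, FAM-labelled fragments and capillary electrophoresis; bidirectional fitting versus DMSO.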

[9] = target: Heat shock factor protein 1 (Homo sapiens) (UniProt Q00613); test: ATG_HSE_CIS: Attagene CIS-FACTORIAL HepG2 Assay for human Heat Shock Transcription Factor 1 (HSE) (AID 2282953); conditions: HepG2 HSE cis-reporter, Attagene RNA transcription; actives raise or lower the signal
Method in brief: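 Endogenous transcription factor activity in transiently transfected HepG2, read as reporter mRNA by RT-PCR with fluorescent capillary electrophoresis after 24 h. Gain or loss of signal fitted versus DMSO baseline.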

[10] = ATG_MRE_CIS: Attagene CIS-FACTORIAL HepG2 Assay for human Metal Responsive Element (MRE) (AID 2282954); conditions: HepG2 MRE cis-reporter transcription, Attagene multiplex; actives raise or lower the signal
Method in brief: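 HepG2 cells transiently transfected with multiple cis-element reporter units measure endogenous MTF1-driven transcription. After 24 h compound exposure, reporter mRNA is quantified by RT-PCR with 6-FAM labelling, HpaI digestion and capillary electrophoresis; bidirectional fits versus DMSO.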

[11] = ATG_PBREM_CIS: Attagene CIS-FACTORIAL HepG2 Assay for human Phenobarbital-responsive Enhancer Module (PBREM) (AID 2282955); conditions: HepG2 PBREM cis-reporter, Attagene multiplexed transcription; actives raise or lower the signal
Method in brief: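 HepG2 cells transiently transfected with multiple cis-regulated reporter transcription units; endogenous factor activity at the PBREM element measured as reporter mRNA 24 h after dosing, via RT-PCR and capillary electrophoresis of fluorescent fragments; bidirectional fitting versus DMSO.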

[12] = target: Paired box protein Pax-6 (Homo sapiens) (UniProt P26367); test: ATG_Pax6_CIS: Attagene CIS-FACTORIAL HepG2 Assay for human Paired Box 6 (PAX6) (AID 2282956); conditions: HepG2 CIS-FACTORIAL PAX6 reporter transcription, RNA readout; actives raise or lower the signal
Method in brief: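 HepG2 cells transiently transfected with multiplexed cis-promoter reporter units (endogenous TF activity) were dosed for 24 h. Reporter mRNA was quantified by RT-PCR, 6-FAM labeling, HpaI digestion and capillary electrophoresis; bidirectional fitting versus DMSO baseline.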

[13] = ATG_PXRE_CIS: Attagene CIS-FACTORIAL HepG2 Assay for human Pregnane X Receptor Element (PXRE) (AID 2282957); conditions: HepG2 Attagene CIS-FACTORIAL PXRE reporter, mRNA; actives raise or lower the signal
Method in brief: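 HepG2 cells transiently transfected with cis-element-driven multiplexed reporter units; after 24 h chemical exposure, reporter mRNA measured by RT-PCR, 6-FAM labelling, HpaI digestion and capillary electrophoresis. Bidirectional fitting relative to DMSO.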

[14] = ATG_PPRE_CIS: Attagene CIS-FACTORIAL HepG2 Assay for human Peroxisome Proliferator-activated Response Element (PPRE) (AID 2282958); conditions: HepG2 PPRE cis-element reporter, Attagene transcription factor profiling; actives raise or lower the signal
Method in brief: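 HepG2 cells transiently transfected with multiplexed cis-element reporter units measure endogenous transcription factor activity. After 24 h compound exposure, reporter mRNA is quantified by RT-PCR, 6-FAM labeling, HpaI digestion and capillary electrophoresis; bidirectional fits are made against DMSO baseline.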

[15] = ATG_RORE_CIS: Attagene CIS-FACTORIAL HepG2 Assay for human RAR-related Orphan Receptor Element (RORE) (AID 2282959); conditions: HepG2 Attagene cis-factorial RORE reporter, mRNA; actives raise or lower the signal
Method in brief: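 HepG2 cells transiently transfected with multiple cis-element reporter transcription units, exposed to chemical for 24 h. Reporter mRNA quantified by RT-PCR, 6-FAM primer-extension labeling, HpaI digestion and capillary electrophoresis; bidirectional fit versus DMSO baseline.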

[16] = ATG_Sox_CIS: Attagene CIS-FACTORIAL HepG2 Assay for human SRY-box transcription factor (SOX) (AID 2282960); conditions: HepG2 Attagene cis-factorial SOX reporter, mRNA; actives raise or lower the signal
Method in brief: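 HepG2 cells transiently transfected with cis-element-driven multiple reporter transcription units, dosed 24 h; reporter mRNA measured by RT-PCR, FAM labelling, HpaI digestion and capillary electrophoresis. Bidirectional fit versus DMSO baseline.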

[17] = target: Transcription factor Sp1 (Homo sapiens) (UniProt P08047); test: ATG_Sp1_CIS: Attagene CIS-FACTORIAL HepG2 Assay for human Specificity Protein 1 (Sp1) (AID 2282961); conditions: HepG2 Sp1 cis-reporter transcription, actives raise or lower the signal
Method in brief: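 HepG2 cells transiently transfected with multiple reporter transcription units driven by cis-regulatory elements; Sp1-responsive reporter mRNA measured 24 h after dosing by RT-PCR and capillary electrophoresis fluorescence, fitted bidirectionally against DMSO baseline.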

[18] = ATG_SREBP_CIS: Attagene CIS-FACTORIAL HepG2 Assay for human Sterol Regulatory Element Binding (SREBP) (AID 2282962); conditions: HepG2 Attagene cis-factorial SREBP reporter, mRNA; actives raise or lower the signal
Method in brief: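 HepG2 cells transiently transfected with multiplexed cis-element reporter units report endogenous transcription factor activity. After 24 h of chemical exposure, reporter mRNA was quantified by RT-PCR, 6-FAM labelling, HpaI digestion and capillary electrophoresis; bidirectional fits used DMSO as baseline.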

[19] = target: Signal transducer and activator of transcription 3 (Homo sapiens) (UniProt P40763); test: ATG_STAT3_CIS: Attagene CIS-FACTORIAL HepG2 Assay for human Signal Transducer and Activator of Transcription 3 (STAT3) (AID 2282963); conditions: HepG2, Attagene cis-factorial STAT3 reporter transcription; actives raise or lower the signal
Method in brief: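 HepG2 cells transiently transfected with cis-element-driven multiple reporter transcription units; after 24 h chemical exposure, reporter mRNA measured by RT-PCR, 6-FAM primer-extension labelling, HpaI digestion and capillary electrophoresis. Bidirectional fitting versus DMSO baseline.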

[20] = ATG_TA_CIS: Attagene CIS-FACTORIAL HepG2 Assay for human TA Basal Promoter (AID 2282964); conditions: HepG2 Attagene CIS-factorial TA basal promoter reporter; actives raise or lower the signal
Method in brief: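 Background-control readout: TA basal promoter reporter mRNA, fitted in both directions relative to DMSO. Measured by RT-PCR and capillary electrophoresis 24 hours after treating HepG2 human liver cells transiently carrying multiplexed cis-regulated reporter constructs.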

Measured: AC50

Signal transducer and activator of transcription 3 (Homo sapiens), sequence (P40763 whole entry, looked up): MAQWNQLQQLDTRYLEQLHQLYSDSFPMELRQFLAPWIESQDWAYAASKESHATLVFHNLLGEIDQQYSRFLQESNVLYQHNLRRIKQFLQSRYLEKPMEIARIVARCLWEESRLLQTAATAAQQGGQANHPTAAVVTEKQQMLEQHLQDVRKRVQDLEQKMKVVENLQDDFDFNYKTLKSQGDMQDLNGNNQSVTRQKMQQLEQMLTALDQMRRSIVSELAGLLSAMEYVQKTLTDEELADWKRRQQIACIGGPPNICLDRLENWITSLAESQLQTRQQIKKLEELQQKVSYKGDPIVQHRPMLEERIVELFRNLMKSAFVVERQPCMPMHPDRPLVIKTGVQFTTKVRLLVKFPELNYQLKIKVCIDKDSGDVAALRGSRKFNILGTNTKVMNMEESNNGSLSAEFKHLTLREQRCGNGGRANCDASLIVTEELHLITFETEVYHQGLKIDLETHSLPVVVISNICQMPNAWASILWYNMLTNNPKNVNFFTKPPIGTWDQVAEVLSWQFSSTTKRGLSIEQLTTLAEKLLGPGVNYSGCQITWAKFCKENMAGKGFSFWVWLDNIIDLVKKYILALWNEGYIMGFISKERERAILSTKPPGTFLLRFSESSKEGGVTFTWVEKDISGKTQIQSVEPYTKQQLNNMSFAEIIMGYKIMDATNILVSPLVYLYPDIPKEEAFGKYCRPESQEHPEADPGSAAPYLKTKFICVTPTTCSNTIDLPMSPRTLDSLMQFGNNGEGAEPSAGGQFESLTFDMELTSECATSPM
Heat shock factor protein 1 (Homo sapiens), sequence (Q00613 whole entry, looked up): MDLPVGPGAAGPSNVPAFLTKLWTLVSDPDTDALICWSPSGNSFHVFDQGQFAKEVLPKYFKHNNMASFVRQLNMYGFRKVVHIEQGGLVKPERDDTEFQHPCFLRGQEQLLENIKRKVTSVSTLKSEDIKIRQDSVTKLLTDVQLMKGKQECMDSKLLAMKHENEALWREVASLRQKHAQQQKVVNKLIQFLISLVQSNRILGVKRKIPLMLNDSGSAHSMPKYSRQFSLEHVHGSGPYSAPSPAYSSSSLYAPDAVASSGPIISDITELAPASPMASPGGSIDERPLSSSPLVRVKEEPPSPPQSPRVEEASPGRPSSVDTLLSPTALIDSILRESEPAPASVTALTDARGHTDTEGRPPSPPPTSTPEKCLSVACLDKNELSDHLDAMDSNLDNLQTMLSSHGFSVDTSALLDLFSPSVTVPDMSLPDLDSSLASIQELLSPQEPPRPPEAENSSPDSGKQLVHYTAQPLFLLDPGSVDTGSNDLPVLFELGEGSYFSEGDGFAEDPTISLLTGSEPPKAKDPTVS
Hypoxia-inducible factor 1-alpha (Homo sapiens), sequence (Q16665 whole entry, looked up): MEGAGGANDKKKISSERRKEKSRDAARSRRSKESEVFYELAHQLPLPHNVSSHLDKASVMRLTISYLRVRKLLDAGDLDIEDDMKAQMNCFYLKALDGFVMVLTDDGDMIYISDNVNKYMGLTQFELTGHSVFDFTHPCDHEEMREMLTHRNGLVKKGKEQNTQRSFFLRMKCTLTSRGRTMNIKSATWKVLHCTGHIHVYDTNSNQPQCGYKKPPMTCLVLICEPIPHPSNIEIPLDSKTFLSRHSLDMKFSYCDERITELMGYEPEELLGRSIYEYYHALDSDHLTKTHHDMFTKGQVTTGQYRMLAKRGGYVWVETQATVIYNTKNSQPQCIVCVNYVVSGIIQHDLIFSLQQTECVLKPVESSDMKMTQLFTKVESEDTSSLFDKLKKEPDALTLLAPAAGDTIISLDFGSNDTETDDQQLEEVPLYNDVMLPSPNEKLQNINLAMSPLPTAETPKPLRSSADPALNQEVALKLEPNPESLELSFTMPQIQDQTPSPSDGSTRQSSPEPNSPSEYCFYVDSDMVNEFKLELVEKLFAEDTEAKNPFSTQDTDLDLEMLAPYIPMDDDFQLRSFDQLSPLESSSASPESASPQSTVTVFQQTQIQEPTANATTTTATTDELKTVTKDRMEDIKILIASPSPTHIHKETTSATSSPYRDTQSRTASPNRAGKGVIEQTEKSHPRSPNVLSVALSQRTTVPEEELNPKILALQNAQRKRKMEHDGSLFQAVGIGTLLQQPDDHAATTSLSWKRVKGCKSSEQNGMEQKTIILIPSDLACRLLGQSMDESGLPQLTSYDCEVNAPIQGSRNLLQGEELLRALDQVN
Transcription factor Sp1 (Homo sapiens), sequence (P08047 whole entry, looked up): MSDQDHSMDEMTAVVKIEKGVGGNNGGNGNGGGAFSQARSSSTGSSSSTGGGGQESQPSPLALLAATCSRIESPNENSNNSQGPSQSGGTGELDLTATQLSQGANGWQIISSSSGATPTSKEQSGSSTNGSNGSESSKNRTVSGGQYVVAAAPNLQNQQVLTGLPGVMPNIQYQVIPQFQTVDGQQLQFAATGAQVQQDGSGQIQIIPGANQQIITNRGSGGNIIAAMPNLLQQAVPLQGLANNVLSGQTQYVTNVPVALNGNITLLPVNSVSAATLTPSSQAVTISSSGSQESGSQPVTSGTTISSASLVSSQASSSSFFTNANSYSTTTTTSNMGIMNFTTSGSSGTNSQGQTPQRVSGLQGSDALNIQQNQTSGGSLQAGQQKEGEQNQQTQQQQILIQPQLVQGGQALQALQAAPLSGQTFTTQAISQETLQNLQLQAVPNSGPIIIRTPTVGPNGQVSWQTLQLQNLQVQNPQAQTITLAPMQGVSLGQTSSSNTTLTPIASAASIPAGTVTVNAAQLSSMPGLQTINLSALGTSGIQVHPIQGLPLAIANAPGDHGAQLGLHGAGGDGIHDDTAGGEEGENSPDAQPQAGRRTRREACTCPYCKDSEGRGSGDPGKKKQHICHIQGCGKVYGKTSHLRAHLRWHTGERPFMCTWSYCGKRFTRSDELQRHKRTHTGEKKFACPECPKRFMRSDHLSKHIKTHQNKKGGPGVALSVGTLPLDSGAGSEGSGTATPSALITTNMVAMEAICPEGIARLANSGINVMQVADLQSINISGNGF
Paired box protein Pax-6 (Homo sapiens), sequence (P26367 whole entry, looked up): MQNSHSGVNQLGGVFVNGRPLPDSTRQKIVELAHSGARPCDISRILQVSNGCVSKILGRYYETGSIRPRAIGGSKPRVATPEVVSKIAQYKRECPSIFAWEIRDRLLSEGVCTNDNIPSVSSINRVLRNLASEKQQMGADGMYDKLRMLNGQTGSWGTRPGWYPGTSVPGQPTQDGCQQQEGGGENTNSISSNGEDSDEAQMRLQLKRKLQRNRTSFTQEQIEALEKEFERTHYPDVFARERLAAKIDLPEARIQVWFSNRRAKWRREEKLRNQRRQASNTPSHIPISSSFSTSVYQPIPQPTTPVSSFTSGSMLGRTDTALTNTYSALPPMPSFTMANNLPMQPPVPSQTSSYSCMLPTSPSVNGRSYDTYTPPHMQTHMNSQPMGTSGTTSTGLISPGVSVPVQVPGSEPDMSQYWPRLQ
Hepatocyte nuclear factor 6 (Homo sapiens), sequence (Q9UBC0 whole entry, looked up, the tested form may be a part): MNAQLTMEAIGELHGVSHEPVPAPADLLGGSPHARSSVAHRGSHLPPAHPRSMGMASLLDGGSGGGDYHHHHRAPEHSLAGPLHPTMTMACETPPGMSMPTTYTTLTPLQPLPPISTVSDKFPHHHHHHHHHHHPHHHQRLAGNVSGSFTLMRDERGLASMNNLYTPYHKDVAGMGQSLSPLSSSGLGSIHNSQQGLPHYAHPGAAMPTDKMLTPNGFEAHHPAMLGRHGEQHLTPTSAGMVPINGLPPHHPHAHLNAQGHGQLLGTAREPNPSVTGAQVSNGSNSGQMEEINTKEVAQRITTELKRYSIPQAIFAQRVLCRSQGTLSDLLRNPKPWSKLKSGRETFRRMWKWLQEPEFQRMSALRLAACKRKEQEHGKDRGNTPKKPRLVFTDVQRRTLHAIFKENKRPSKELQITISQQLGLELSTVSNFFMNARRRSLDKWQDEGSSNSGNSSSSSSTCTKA
Bile acid receptor (Homo sapiens), sequence (Q96RI1 whole entry, looked up): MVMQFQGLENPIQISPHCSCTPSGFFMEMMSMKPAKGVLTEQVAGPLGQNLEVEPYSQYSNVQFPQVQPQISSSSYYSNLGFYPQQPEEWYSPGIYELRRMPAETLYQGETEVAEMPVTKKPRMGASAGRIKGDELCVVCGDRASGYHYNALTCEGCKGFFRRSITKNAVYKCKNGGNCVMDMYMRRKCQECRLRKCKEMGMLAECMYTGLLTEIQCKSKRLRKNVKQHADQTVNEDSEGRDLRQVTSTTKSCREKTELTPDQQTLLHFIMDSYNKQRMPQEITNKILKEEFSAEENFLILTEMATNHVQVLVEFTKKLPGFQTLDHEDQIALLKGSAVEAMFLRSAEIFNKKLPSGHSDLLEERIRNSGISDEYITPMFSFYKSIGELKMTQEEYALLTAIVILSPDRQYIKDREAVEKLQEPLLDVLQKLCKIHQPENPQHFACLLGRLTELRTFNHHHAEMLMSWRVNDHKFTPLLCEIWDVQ

C[Si](C)(C)C(F)(F)C(F)(F)C(F)(F)F
inactive: all assays above

c1ccc2cc3ccccc3cc2c1
not listed: [9]
inactive: all other assays above

CCCCCCOC(=O)CC(CC(=O)OCCCCCC)(OC(=O)CCC)C(=O)OCCCCCC
active: [13] 0.922 µM
not listed: [2]
inactive: all other assays above

c1ccc2c(c1)-c1cccc3c1c-2cc1ccccc13
inactive: [1] | [3] | [4] | [5] | [6] | [7] | [8] | [9] | [10] | [11] | [12] | [13] | [14] | [15] | [16] | [17] | [18] | [19] | [20]
active: [7] 4.67 µM | [14] 2.26 µM

O=S1(=O)CCCO1
not listed: [2]
inactive: all other assays above

CCCCCCCCCCCCCCCCOS(=O)(=O)O
active: [4] 22.8 µM | [10] 25.4 µM
not listed: [3] | [14]
inactive: all other assays above

OC[C@H]1O[C@@](CO)(O[C@H]2O[C@H](CO)[C@@H](O)[C@H](O)[C@H]2O)[C@@H](O)[C@@H]1O
not listed: [3]
inactive: all other assays above

Cc1ncc([C@@H](CCCCCCc2ccc3c(n2)NCCC3)CC(=O)O)cn1
active: [13] 27.6 µM
not listed: [3] | [11]
inactive: all other assays above

COS(C)(=O)=O
not listed: [2]
inactive: all other assays above

CCn1nc(C)c2c1C(=O)NCC(c1ccc(O)cc1)=N2
active: [18] 2.82 µM
not listed: [2] | [15]
inactive: all other assays above

CCCCCCCCCC
not listed: [3] | [11]
inactive: all other assays above

CC(C)C(=O)Nc1ccc([N+](=O)[O-])c(C(F)(F)F)c1
active: [9] 167 µM | [10] 100 µM | [13] 2.87 µM
not listed: [3] | [7] | [14]
inactive: all other assays above

O=C(NO)C1(NS(=O)(=O)c2ccc(Oc3ccc(F)cc3)cc2)CCOCC1
active: [18] 31.2 µM
not listed: [2] | [11]
inactive: all other assays above
